PubChem BioAssay (NCATS)
Results filed as inconclusive are left out. The source made the active and inactive calls. The call rests on the fitted dose curve; in most records, active means well fitted curve in the direction sought with a large enough effect; inconclusive means small, poorly fitted or top-dose-only effect, or another doubt; inactive means no such curve, though single readings can be large; an effect the other way counts as inactive or inconclusive.

Columns and labels:
[1] = qHTS for ATAD5 Antagonist screened against the NCATS CANVASS Library (AID 1347370)
Method in brief: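 Compounds (11-point) co-dosed with 10 µM 5-FUrd for 16 h at 37 °C onto HEK293T-ATAD5 luciferase reporter cells. Viability measured by CellTiter-Fluor fluorescence, then ATAD5 reporter signal by luminescence.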

[2] = J3T Cancer Cell Toxicity qHTS against the NCATS CANVASS Library (AID 1347371)
Method in brief: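 Cytotoxicity read as CellTiterGlo ATP luminescence after 72 h incubation (37C, 5% CO2) of J3T canine glioma cells (500/well) with an 11-point compound series.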

[3] = target: Nuclear receptor subfamily 1 group I member 3 (Homo sapiens) (UniProt Q14994); test: qHTS for Constitutive Androstane Receptor (CAR) Antagonist screened against the NCATS CANVASS Library (AID 1347372)
Nuclear receptor subfamily 1 group I member 3 (Homo sapiens), sequence (Q14994 whole entry, looked up): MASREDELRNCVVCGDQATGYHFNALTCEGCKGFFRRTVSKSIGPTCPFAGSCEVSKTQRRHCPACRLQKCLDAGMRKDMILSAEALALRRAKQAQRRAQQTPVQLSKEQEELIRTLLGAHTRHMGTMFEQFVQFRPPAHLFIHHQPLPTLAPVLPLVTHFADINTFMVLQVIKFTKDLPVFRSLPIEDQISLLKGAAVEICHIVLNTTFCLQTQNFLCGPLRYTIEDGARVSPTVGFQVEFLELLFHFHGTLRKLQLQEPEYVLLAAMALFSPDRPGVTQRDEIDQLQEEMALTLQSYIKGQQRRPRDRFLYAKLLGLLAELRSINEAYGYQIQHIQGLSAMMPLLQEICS
Method in brief: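 Antagonist mode: compound added alongside 50 nM CITCO to HepG2-hCAR-CYP2B6 reporter cells, 24hr at 37C. Viability by CellTiter-Fluor fluorescence, then CAR-driven luciferase by ONE-Glo luminescence.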

[4] = target: Nuclear receptor subfamily 1 group I member 3 (Homo sapiens) (UniProt Q14994); test: qHTS for Constitutive Androstane Receptor (CAR) Agonist screened against the NCATS CANVASS Library (AID 1347373)
Method in brief: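 Agonist mode with 1.5uM PK11195 present: compounds for 24hr on HepG2-hCAR-CYP2B6 cells. CellTiter-Fluor fluorescence (ex 405, em 540 nm) gives viability; ONE-Glo luminescence reports CAR activation.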

[5] = qHTS for Hypoxia signaling pathway (HIF-1) antagonists against the NCATS CANVASS Library (AID 1347374)
Method in brief: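 Antagonism scored as loss of CoCl2-driven (60 uM stock added) HRE beta-lactamase signal, read by CCF4 FRET at 460/530 nm. Compounds were tested in an 11-point series on ME-180 reporter cells for 17 hrs at 37C, with parallel CellTiter-Glo cytotoxicity.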

[6] = qHTS for Hypoxia signaling pathway (HIF-1) agonists against the NCATS CANVASS Library (AID 1347375)
Method in brief: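 Beta-lactamase reporter under HRE control in ME-180 cells; compounds (11-point qHTS series) added after 5 hrs plating, then 17 hrs at 37C. FRET substrate read after 2 hr; same-well CellTiter-Glo luminescence gave viability and normalization.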

[7] = 10-beta competent E. coli microbial cell viability qHTS against the NCATS CANVASS Library (AID 1347376)
Method in brief: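 Read-out: BacTiter-Glo ATP luminescence, taken 20 min after reagent addition. Beforehand, 10-beta competent E. coli at 0.2 OD had been incubated overnight at 37C with compounds at 11 concentrations.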

[8] = DH5-alpha competent E. coli microbial cell viability qHTS against the NCATS CANVASS Library (AID 1347377)
Method in brief: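 Bacterial viability as ATP-dependent luminescence (BacTiter-Glo), read after overnight 37 °C exposure of DH5-alpha competent E. coli to compounds in 11-point titration.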

[9] = qHTS for H2AX Agonists against the NCATS CANVASS Library (AID 1347378)
Method in brief: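 TR-FRET readout (ex 320 nm, em 665/620 nm ratio) of phospho-H2AX (S139) in CHO-K1 lysates. Cells treated 3 hr at 37C with compound titration, 0.76% DMSO; lysis 30 min, antibody detection 24 hr at RT.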

[10] = qHTS for Inflammasome Signaling Inhibitors: IL-1-beta AlphaLISA screen against the NCATS CANVASS Library (AID 1347379)
Method in brief: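 Secreted IL-1B from human THP-1 cells quantified by AlphaLISA 16 hr after compound addition (final up to 57.5 uM). A 1 hr compound pretreatment preceded inflammasome activation with 250 ng/mL LPS plus 1.25 mM ATP (final).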

[11] = qHTS for Antimalaria activity screened against the NCATS CANVASS Library (AID 1347380)
Method in brief: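 SYBR Green fluorescence at 485/535 nm was read 18 hr after lysis. This followed a 72 hr incubation at 37C in 5% O2, 5% CO2 of Dd2-infected erythrocytes (0.3% parasitemia, 2.5% final hematocrit) with compounds titrated over 11 concentrations.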

[12] = Inflammasome Signaling qHTS Counterscreen: IL-1-beta AlphaLISA counterscreen against the NCATS CANVASS Library (AID 1347381)
Method in brief: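 Purified IL-1-beta (4 pg/well) + compound, 11-pt conc. series; acceptor beads 6 ug/mL + biotin-Ab 0.6 nM final, 1 h RT; SA-donor 24 ug/ml final, 30 min dark RT; read ex 680/em 615.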

[13] = Cytotoxicity qHTS for assessment of Hepg2 cells membrane integrity screened against the NCATS CANVASS Library (AID 1347387)
Method in brief: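 Membrane damage quantified as fluorescent LDH-release signal (ex 560, em 590 nm) in HepG2 cells treated 5 hr at 37C. qHTS format, 11 concentrations spanning 0.59 nM - 46 uM final, cells plated at 2000 per well the night before.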

[14] = qHTS assay for small molecule disruptors of mitochondrial membrane potential screened against the NCATS CANVASS Library (AID 1347389)
Method in brief: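 Mitochondrial membrane potential in HepG2: 1 h compound treatment (11-point concentration series), 30 min m-MPI dye at 37C, then dual fluorescence of J-aggregates (ex 540/em 590) and monomers (ex 490/em 535); lower red/green ratio indicates depolarization.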

[15] = Secretion counterscreen for inhibitors of the SERCaMP assay screened against the NCATS CANVASS Library (AID 1347390)
Method in brief: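 Luminescence from constitutively secreted GLuc in SH-SY5Y-GLuc STOP cells, read after coelenterazine addition, served as read-out. Compounds tested 0.001 - 77 uM for 20 h at 37C; Brefeldin A as positive control.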

[16] = qHTS for activators of Nrf2/ARE signaling pathway screened against the NCATS CANVASS Library (AID 1347391)
Method in brief: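 Eleven-point qHTS, 16 h treatment of HepG2 cells carrying an ARE-driven beta-lactamase reporter; CCF4 ratio read (405 nm excitation, 460 and 530 nm emission), with CellTiter-Glo ATP luminescence for viability.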

[17] = qHTS for activators of dead-cell proteases activity screened against the NCATS CANVASS Library (AID 1347392)
Method in brief: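 Luminescent dead-cell protease readout (AAF-aminoluciferin, 15 min, room temperature) after 5 h compound treatment of HepG2 cells (2000/well, pre-attached 18 h). Eleven concentrations.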

[18] = qHTS for inhibitors of ER calcium dysfunction: SERCaMP assay screened against the NCATS CANVASS Library (AID 1347393)
Method in brief: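 Thapsigargin-induced ER calcium depletion drives GLuc-SERCaMP secretion from SH-SY5Y cells; compounds given 16 h beforehand were scored by lowered coelenterazine luminescence after 4 h challenge.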

[19] = Vero-766 cells viability qHTS against the NCATS CANVASS Library: Counterscreen for Zika virus inhibition assay (AID 1347394)
Method in brief: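 CellTiter-Glo luminescence, lower signal indicating cytotoxicity. Vero 766 cells without Zika virus, 1000 cells/well, plated overnight, then treated 72 h at 37C across an 11-point series.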

[20] = qHTS for inhibitors of Wild type Zika virus screened against the NCATS CANVASS Library (AID 1347396)
Method in brief: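 Protection against wild-type Zika cytopathic effect is measured in African green monkey Vero 766 cells exposed to an 11-point compound series. Surviving cells are quantified by CellTiter Glo luminescence after 72 h.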

Measured: outcome

CN(C)CCc1c[nH]c2ccccc12
inactive: all assays above
